# Results published in PubChem BioAssay (Tox21).
# Results filed as inconclusive are left out. The source made the active and inactive calls. The call rests on the fitted dose curve; in most records, active means well fitted activation curve with a large enough effect in the signal ratio in the repeat runs (not every such curve was filed as active); inconclusive means weak or mixed curves, or effect the other way; inactive means flat fitted curve, though single readings scatter; the % refers to the signal ratio.
# Biological target: Bile acid receptor (Homo sapiens) (UniProt Q96RI1)
# Experiment: qHTS assay to identify small molecule agonists of the farnesoid-X-receptor (FXR) signaling pathway (AID 743220)
# Conditions: HEK293T FXR-UAS-bla, beta-lactamase FRET ratio, 16 h; series mostly up to 62.6 µM
# Text: National Center for Advancing Translational Sciences [NCATS]
# NIH Chemical Genomics Center [NCGC]
# U.S. Environmental Protection Agency [EPA]
# National Institutes of Environmental Health Sciences [NIEHS]
# National Toxicology Program [NTP]
# U.S. Food and Drug Administration [FDA]
# The farnesoid-X-receptor (FXR), a nuclear hormone receptor, is highly expressed in liver, intestine, kidney and adrenal cortex. Natural ligands of FXR are the bile acids (Cholic acid, Chenodeoxy cholic acid etc). FXR is an important regulator of diverse metabolic pathways, including the bile acid homeostasis, lipid and glucose metabolisms. FXR regulates the expression of target genes by binding either as a monomer or as a heterodimer with the retinoid X receptor (RXR). Numerous studies have reported that FXR exerts protective function during cholestasis, diabetes, liver regeneration, and cancer. To identify compounds that activate FXR signaling, GeneBLAzer FXR-UAS-bla HEK 293T cell line (Invitrogen, Carlsbad, CA) containing a beta-lactamase reporter gene under the control of a UAS response element was used to screen the Tox21 10K compound library.
# Tox21 Assay Protocol Summary:
# FXR-bla cells were dispensed at 5000 cells/5uL/well in 1536-well black wall/clear bottom plates using a Multidrop Combi (Thermo Fisher Scientific, Waltham, MA) dispenser. After the assay plates were incubated at 37C and 5% CO2 for 5 h, 23 nL of compounds dissolved in DMSO, positive controls or DMSO only was transferred to the assay plate by a Pintool station (Kalypsys, San Diego, CA). The assay plates were incubated at 37C for 16 h. After 1 uL of LiveBLAzerTM B/G FRET substrate was added using a Bioraptr Flying Reagent Dispenser (FRD) workstation (Beckman Coulter, Indianapolis, IN), the plates were incubated at room temperature for 2 h, and fluorescence intensity was measured by an Envision plate reader (PerkinElmer, Shelton, CT).
# On the % scale 0 is the no-effect control and ±100 the full control effect.
# Bile acid receptor (Homo sapiens), sequence (Q96RI1 whole entry, looked up): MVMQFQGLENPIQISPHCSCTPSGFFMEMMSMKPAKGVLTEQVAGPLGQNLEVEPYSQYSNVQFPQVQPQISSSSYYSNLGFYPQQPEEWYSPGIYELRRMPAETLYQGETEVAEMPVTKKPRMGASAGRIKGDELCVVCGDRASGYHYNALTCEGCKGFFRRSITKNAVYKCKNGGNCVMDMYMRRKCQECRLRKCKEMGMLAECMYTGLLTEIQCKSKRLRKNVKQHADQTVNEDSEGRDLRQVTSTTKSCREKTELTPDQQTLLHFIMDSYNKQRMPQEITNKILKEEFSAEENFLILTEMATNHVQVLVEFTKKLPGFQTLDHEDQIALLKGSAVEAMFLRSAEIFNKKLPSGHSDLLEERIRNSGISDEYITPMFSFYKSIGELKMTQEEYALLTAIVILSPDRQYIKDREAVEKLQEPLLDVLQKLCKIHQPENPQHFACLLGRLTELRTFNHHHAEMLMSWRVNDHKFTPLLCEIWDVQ
Structure (SMILES),outcome,activation
O=c1[nH]c(=O)c2ccccc2o1,inactive,
O=C1c2ccccc2-c2ccccc21,inactive,
CCOC(=O)CCc1ccccc1,inactive,
Cc1ccc2c(c1)c1c3n2CCNC3CCC1 (stereo not given),inactive,
Cc1nc(C)nc(N2C[C@@H](C)N(c3ccnc([C@@H](C)O)n3)[C@@H](C)C2)n1,inactive,
CC(=O)OC(C(=O)c1ccccc1)c1ccccc1 (stereo not given),inactive,
CC(C)CCCCCCOC(=O)C1CCCCC1C(=O)OCCCCCCC(C)C (stereo not given),inactive,
CC(=O)OCCCc1ccccc1,inactive,
CCOc1ccc(NC(=O)OC(C)C)cc1OCC,inactive,
CCCCCC1CCCC(=O)O1 (stereo not given),inactive,
c1ccc(CNc2ncnc3nc[nH]c23)cc1,inactive,
CCOC(=O)CC#N,inactive,
Cc1cccc(Nc2ccncc2S(=O)(=O)NC(=O)NC(C)C)c1,inactive,
CCc1nccnc1C,inactive,
CCCCCCCCCCCCC,inactive,
CCC(O)C(C)(C)C (stereo not given),inactive,
CCCCCCCCCCCCC1CO1 (stereo not given),inactive,
COc1cc2c(Nc3ccc(Br)cc3F)ncnc2cc1OCC1CCN(C)CC1,inactive,
CC(C)COC(=O)COc1ccc(Cl)cc1Cl,inactive,
O=C(O)/C=C/c1ccccc1,inactive,

Structure (SMILES),outcome,activation
CCN(Cc1cccc(S(=O)(=O)O)c1)c1ccccc1,inactive,
NS(=O)(=O)c1ccccc1OC(F)(F)F,inactive,
CCCOCCOCCOCCO,inactive,
Nc1ccc(S(=O)(=O)Nc2ccccn2)cc1,inactive,
O=C(O)Cc1cccc(-c2cc(CCCCCCc3ccc(O[C@H]4O[C@H](CO)[C@@H](O)[C@H](O)[C@@H]4O)c(-c4cccc(CC(=O)O)c4)c3)ccc2O[C@H]2O[C@H](CO)[C@@H](O)[C@H](O)[C@@H]2O)c1,,5.49% [at 0.55 µM] (inactive)
O=CO,,-0.16% [at 5.95 µM] (inactive)
CCCCC(CC)CNC(=O)CC(C)OC(=O)CCC(=O)O (stereo not given),inactive,
Cc1nc2n(c(=O)c1CCN1CCC(C(=O)c3ccc(F)cc3)CC1)CCS2,inactive,
CCOC(=O)C(C)(C)C,inactive,
C=CCOc1c(Br)cc(Br)cc1Br,inactive,
O=C1OC(=O)c2cc(Oc3ccc4c(c3)C(=O)OC4=O)ccc21,inactive,
CO/N=C(/C(=O)N[C@@H]1C(=O)N2C(C(=O)O)=C(Cn3nnc(C)n3)CS[C@H]12)c1csc(N)n1,inactive,
C/C=C(\C)C(=O)OCC/C=C\CC,inactive,
CC(=O)/C=C/c1ccco1,inactive,
O=C(O)c1ccccc1C(=O)OCc1ccccc1,inactive,
NC(=O)NNC(N)=O,inactive,
CCCCOC(=O)C(=O)OCCCC,inactive,
CCC1COC(=O)O1 (stereo not given),inactive,
C=C(C)C(=O)OC1CC(C)CC(C)(C)C1 (stereo not given),inactive,
COC(/C=C(\C)CCC=C(C)C)OC,inactive,
